The term AC50 denotes the midpoint of the concentration-response curve, whichever way the signal moves.

Outcome and AC50 data for 23 compounds are collected here from PubChem BioAssay (EPA / NIEHS).

Results filed as inconclusive are left out. The source made the active and inactive calls. The calls were made as follows, unless noted: active = hit-call score of the fitted dose curve at least 0.9, where 1 is the maximum; inactive = score below 0.9.

The nature of experiment [1]: CCTE_Padilla_ZF_Score.Craniofacial: CCTE's 144 Hour Post-fertilization zebrafish Assay Score for Craniofacial Malformation, Padilla Lab (AID 2284405). Summed up: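 Wild-type zebrafish embryos (with chorions), one per well in 10% Hanks', were dosed at 6–8 hpf in sealed plates and kept at 26C. They were rinsed at 5 dpf. At 6 dpf two blinded assessors scored craniofacial malformations by brightfield stereomicroscopy.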

The nature of experiment [2]: CCTE_Padilla_ZF_Score.Edema: CCTE's 144 Hour Post-fertilization zebrafish Assay Score for Edema Malformation, Padilla Lab (AID 2284406). Summed up:
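Wild-type zebrafish embryos, one per well in Hanks' solution, dosed at 6-8 hpf, sealed and reared at 26C on a 14:10 h cycle; rinsed on 5 dpf. At 6 dpf, blinded assessors scored edema by stereomicroscopy.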

The nature of experiment [3]: CCTE_Padilla_ZF_Score.Spine: CCTE's 144 Hour Post-fertilization zebrafish Assay Score for Spine Malformation, Padilla Lab (AID 2284407). Summed up:
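Wild-type zebrafish embryos, one per well in Hanks' solution, dosed at 6–8 hpf in sealed plates at 26C, 14:10 h light:dark; rinsed at 5 dpf. Two blinded assessors scored spinal defects by stereomicroscopy at 6 dpf; fitted versus DMSO.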

Experiment [4] can be described thus: Tanguay_ZF_120hpf_MO24: Oregon State University Tanguay Lab 24 Hour Post-fertilization zebrafish Assay for Mortality (AID 2284389). Put shortly:
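Dechorionated wild-type zebrafish embryos, 1 per well, statically exposed from 6 hpf at 28C, 0.64% DMSO final. Mortality scored as binary present/absent at 24 hpf by brightfield microscopy, relative to DMSO.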

A short description of experiment [5]: Tanguay_ZF_120hpf_DP24: Oregon State University Tanguay Lab 24 Hour Post-fertilization zebrafish Assay for Delayed Development (AID 2284390). Summed up: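 Dechorionated 5D wild-type zebrafish embryos exposed statically from 6 hpf, one per well, 0.64% DMSO final, 28 C, sealed and dark. Developmental progression scored at 24 hpf by brightfield as binary present/absent; dead embryos excluded.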

The nature of experiment [6]: Tanguay_ZF_120hpf_CRAN: Oregon State University Tanguay Lab 120 Hour Post-fertilization zebrafish Assay for Craniofacial Malformation (AID 2284397). Put shortly: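 Dechorionated Tropical 5D wild-type zebrafish embryos, one per well, were statically exposed from 6 to 120 hpf at 28C in 0.64% DMSO, with 5uM trimethyltin chloride as positive control. Craniofacial malformation was scored present/absent by brightfield microscopy, relative to DMSO.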

Experiment [7] can be described thus: Tanguay_ZF_120hpf_AXIS: Oregon State University Tanguay Lab 120 Hour Post-fertilization zebrafish Assay for Axial Malformation (AID 2284398). Summed up:
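Dechorionated 5D wild-type zebrafish embryos exposed statically, one per well, from 6 to 120 hpf at 28C, 0.64% DMSO. Axial malformation scored as present/absent by brightfield microscopy at 120 hpf; dead embryos not scored.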

Experiment [8] in a line: Tanguay_ZF_120hpf_MORT: Oregon State University Tanguay Lab 120 Hour Post-fertilization zebrafish Assay for Mortality (AID 2284399). Put shortly:
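Dechorionated wild-type Tropical 5D zebrafish embryos, one per well from 6 hpf, static exposure to 120 hpf at 28C in sealed dark plates, 0.64% DMSO final. Mortality scored as binary by brightfield at 24 and 120 hpf.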

Experiment [9] can be described thus: Tanguay_ZF_120hpf_TCHR: Oregon State University Tanguay Lab 120 Hour Post-fertilization zebrafish Assay for Touch Responsive (AID 2284403). Put shortly: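 Dechorionated Tropical 5D wild-type zebrafish embryos, one per well from 6 hpf, were statically exposed to 120 hpf at 28 °C (0.64% DMSO). Touch response was scored present/absent at 120 hpf and not scored in dead larvae.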

A short description of experiment [10]: Tanguay_ZF_120hpf_ANY: Oregon State University Tanguay Lab 120 Hour Post-fertilization zebrafish Assay for Any Mortality and Malformation (AID 2284404). Summed up: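 Dechorionated Tropical 5D wild-type embryos, one per well from 6 hpf, static exposure in sealed, dark plates at 28C until 120 hpf, 0.64% DMSO final. Brightfield scoring of mortality and malformations as binary presence/absence, pooling 13 morphology endpoints.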

The nature of experiment [11]: CCTE_Mundy_HCI_iCellGluta_NOG_NeuronCount: CCTE's Neurite Outgrowth Assay in iCellGluta cells for Neuron Count, Mundy Lab (AID 2284340; active = hit-call score of the fitted dose curve at least 0.9, where 1 is the maximum;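 also: cells fixed about 48 h after compound addition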). Put shortly:
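Neuron count read by automated high-content imaging of Hoechst 33342 and betaIII-tubulin/Alexa Fluor-488 labelling in human iPSC glutamatergic neurons. Activity fitted relative to DMSO.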

Experiment [12] is described as follows: CCTE_Mundy_HCI_iCellGluta_NOG_NeuriteCount: CCTE's Neurite Outgrowth Assay in iCellGluta cells for Neurite Count, Mundy Lab (AID 2284342; active = hit-call score of the fitted dose curve at least 0.9, where 1 is the maximum;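 also: chemical exposure about 48 hours starting 2 hours after plating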).
Experiment [13] concerns SERPINA7 (gene 6906). Description: CCTE_GLTED_hTBG: CCTE's human Thyroxine-binding Globulin (TBG) Inhibition Assay, Great Lakes Toxicology and Ecology Division (GLTED) Lab (AID 2284343; active = hit-call score of the fitted dose curve at least 0.9, where 1 is the maximum;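 also: active chemicals lower fluorescence versus DMSO baseline by displacing probe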). Put shortly: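 Cell-free binding assay in which human TBG is incubated with test chemical for 2 hours and displacement of the fluorescent probe ANSA is read at 380 nm excitation/475 nm emission. Activity is fitted against DMSO as the negative control.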

Experiment [14] can be described thus: Tanguay_ZF_120hpf_BRN: Oregon State University Tanguay Lab 120 Hour Post-fertilization zebrafish Assay for Brain Region Malformation (AID 2284402). Summed up: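 Dechorionated wild-type Tropical 5D zebrafish embryos exposed statically from 6 to 120 hpf at 28C, one per well, 0.64% DMSO final. Brain malformation scored at 120 hpf by brightfield as present/absent; dead embryos not scored.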

In the case of `FC(F)(F)C(F)(F)C(F)(F)C(F)(F)C(F)(F)C(F)(F)CCS`, the compound was classed as inactive in experiment [1], in [2] and in experiment [3].
On to `C=CC(F)(F)C(F)(F)C(F)(F)C(F)(F)C(F)(F)C(F)(F)C(F)(F)C(F)(F)C=C`, for which the outcome in experiment [4], in [5], in experiment [6], in experiment [7], in [8] and in experiment [9] was inactive. In addition, the AC50 in experiment [10] was 10.3 µM (active).
Turning to `FC(F)(F)C(F)(F)CNCC(F)(F)C(F)(F)F`, the compound was called inactive in experiment [4], in experiment [5], in experiment [6], in [7], in experiment [8] and in experiment [9]. In addition, the outcome in experiment [10], in [1], in [2] and in experiment [3] was inactive.
Take `OCC(F)(F)C(F)(F)C(F)(F)F`: the outcome in [11], in experiment [12], in [4], in experiment [5], in experiment [6] and in experiment [7] was inactive. Also, the call in experiment [8], in [9], in experiment [10], in experiment [1], in experiment [2] and in experiment [3] was inactive.
Turning to `CCCCC(CC)COP(=O)(O)OCC(CC)CCCC` (centres undefined), the half-maximal activity concentration (AC50) in [13] was 2.42 µM (active).
On to `C=CC(F)(F)C(F)(F)C(F)(F)C(F)(F)C(F)(F)C(F)(F)C(F)(F)C(F)(F)F`, for which the compound was classed as inactive in [4], in experiment [5], in experiment [6], in experiment [7], in [8] and in [9]. In addition, the compound was classed as inactive in experiment [10], in experiment [1], in experiment [2] and in experiment [3].
In the case of `O=S(=O)(O)c1ccc2ccccc2c1`, in experiment [13], the AC50 was 24.5 µM (active).
On to `FC1CC(F)(F)C(F)(F)C1(F)F` (centres undefined), for which the outcome in [4], in experiment [5], in experiment [6], in [7], in experiment [8] and in [9] was inactive. Besides, the compound was classed as inactive in experiment [10].
Consider `OCCCC(F)(F)C(F)(F)C(F)(F)C(F)(F)C(F)(F)C(F)(F)C(F)(F)F`, for which the compound was classed as inactive in experiment [11], in experiment [12], in experiment [4], in [5], in experiment [6] and in experiment [7]. The compound was classed as inactive in experiment [8], in experiment [9], in experiment [10], in experiment [1] and in experiment [3]. The AC50 in [2] is 36.4 µM (active).
In the case of `C=C(C)C(=O)OCCC(F)(F)C(F)(F)C(F)(F)C(F)(F)C(F)(C(F)(F)F)C(F)(F)F`, the result in experiment [4], in [5], in experiment [6], in experiment [7], in [8] and in experiment [9] was inactive. Also, the outcome in [10], in experiment [1], in [2] and in [3] was inactive.
On to `FC(F)(F)C(F)(F)C(F)(F)C(F)(F)C(F)(F)C(F)(F)C(F)(F)C(F)(F)CCS`, for which the AC50 in experiment [11] is 5 µM (active). Further, the call in [12], in [4], in experiment [5], in experiment [6], in experiment [7] and in [8] was inactive. Besides, the compound was classed as inactive in experiment [9], in experiment [10], in experiment [1], in [2] and in experiment [3].
For the compound `FC(F)(F)C(F)(F)C(F)(F)N(C(F)(F)C(F)(F)C(F)(F)F)C(F)(F)C(F)(F)C(F)(F)F`, the compound was called inactive in [4], in experiment [5], in experiment [6], in experiment [7], in experiment [8] and in experiment [9]. The compound was classed as inactive in experiment [10], in experiment [1], in experiment [2] and in experiment [3].
Regarding `FC(F)(F)C(F)(F)C(F)(F)C(F)(F)C(F)(F)C(F)(F)C(F)(F)C(F)(F)F`, the outcome in experiment [11], in experiment [12], in [4], in experiment [5], in [6] and in [7] was inactive. Further, the compound was called inactive in [8], in experiment [9], in experiment [10], in [1], in experiment [2] and in experiment [3].
Turning to `FC(F)(F)C(F)(F)C(F)(F)C(F)(F)C(F)(F)C(F)(F)CC1CO1` (centres undefined), the result in experiment [11], in [12], in experiment [4], in experiment [5], in experiment [6] and in [7] was inactive. In addition, the result in experiment [8], in experiment [9], in experiment [10], in experiment [1], in [2] and in experiment [3] was inactive.
On to `O=C(O)C(F)(OC(F)(F)C(F)(OC(F)(F)C(F)(F)C(F)(F)F)C(F)(F)F)C(F)(F)F` (centres undefined), for which the call in experiment [4], in experiment [5], in experiment [6], in [7], in [8] and in experiment [9] was inactive. In addition, the result in experiment [10], in experiment [1], in experiment [2] and in experiment [3] was inactive.
Consider `C=CC(=O)OCC(F)(F)C(F)(F)C(F)(F)C(F)(F)C(F)(F)C(F)(F)C(F)(F)F`, for which the call in [4], in experiment [5], in [6], in experiment [7], in [8] and in experiment [9] was inactive. For the same compound, the compound was called inactive in [10], in [1], in experiment [2] and in [3].
Take `O=S(=O)(OCCOC(F)(F)F)C(F)(F)F`: the outcome in [4], in [5], in [6], in experiment [7], in experiment [8] and in experiment [9] was inactive. Further, the compound was called inactive in experiment [10], in experiment [1], in experiment [2] and in [3].
On to `O=C(O)C=C(C(F)(F)F)C(F)(F)F`, for which the outcome in [4], in experiment [5], in [6], in experiment [7], in experiment [8] and in experiment [9] was inactive. For the same compound, the compound was classed as inactive in experiment [10], in experiment [1], in experiment [2] and in experiment [3].
Turning to `Cc1ccc(S(=O)(=O)OCC(F)(F)C(F)(F)C(F)(F)C(F)(F)C(F)(F)C(F)F)cc1`, the result in experiment [4], in experiment [5], in experiment [6], in [7], in [8] and in experiment [9] was inactive. In addition, the call in experiment [10], in [1], in [2] and in experiment [3] was inactive.
Consider `O=C(O)C(F)(OC(F)(F)C(F)(OC(F)(F)C(F)(OC(F)(F)C(F)(F)C(F)(F)F)C(F)(F)F)C(F)(F)F)C(F)(F)F` (centres undefined), for which the result in experiment [4], in experiment [5], in experiment [6], in experiment [7], in experiment [8] and in [14] was inactive. The compound was classed as inactive in [9], in experiment [10], in experiment [1], in experiment [2] and in experiment [3].
Regarding `C=C(C)C(=O)OCC(F)(F)C(F)(F)C(F)(F)C(F)(F)C(F)(F)C(F)(F)C(F)(F)F`, the outcome in [4], in [5], in experiment [6], in [7], in [8] and in [14] was inactive. Also, the compound was classed as inactive in [9], in experiment [10], in experiment [1], in experiment [2] and in experiment [3].
`NC(=O)C(F)(F)C(F)(F)C(F)(F)C(F)(F)F`: the call in [4], in experiment [5], in [6], in experiment [7], in [8] and in experiment [9] was inactive. Further, the compound was classed as inactive in [10], in experiment [1], in experiment [2] and in [3].
For the compound `FC(F)(Br)C(F)(F)C(F)(F)C(F)(F)C(F)(F)C(F)(F)Br`, the call in experiment [1], in experiment [2] and in experiment [3] was inactive.
